Assay [1] has as its system Vero E6 infected with SARS-CoV-2. The experiment in a line: morphology score (similarity to uninfected cells); higher = more like uninfected cells. As to conditions: 24 h.
The test system is the same in assay [2]. The experiment in a line: SARS-CoV-2 infection rate relative to infected DMSO; higher = more infection, active = 60 or less. As to conditions: 24 h.

Experimental findings from the supplement of paper PMC13380429 are described below.

For `Oc1ccc(C(O)CNCCCCCCNCC(O)c2ccc(O)c(O)c2)cc1O` (stereo unspecified) [hexoprenaline] (10 µM), the morphology score in assay [1] amounted to 0.0624. In addition, in assay [2], the SARS-CoV-2 infection rate is 116% (inactive).

Consider `COCc1nnc(N2CC(Oc3ccc(F)cc3Cl)C2)n1-c1ccc(OC)nc1` (10 µM), for which the morphology score in assay [1] is -0.109. In addition, the SARS-CoV-2 infection rate in assay [2] is 106% (inactive).

As for `COc1cc(C(=O)N(CC[C@H]2CCCN2C)C/C(C)=C/c2ccccc2F)cc(OC)c1OC` (racemic) (10 µM), the morphology score in assay [1] amounted to 0.055. In addition, the SARS-CoV-2 infection rate in assay [2] is 108% (inactive).

As to `CCCCCNCC(N)=O` [milacemide] (10 µM), the morphology score in assay [1] amounted to 0.0276. Further, in assay [2], the SARS-CoV-2 infection rate was 99% (inactive).

In assay [1], `COc1ccc2c3c1O[C@H]1C[C@@H](O)C=C[C@@]31CCN(C)C2` [galantamine] (10 µM) had a morphology score of 0.113. Further, in assay [2], the SARS-CoV-2 infection rate is 102% (inactive).

Molecule `CCn1nc(C(=O)O)c(=O)c2cc3c(cc21)OCO3` [cinoxacin] (10 µM) displayed a morphology score in assay [1] of -0.0392. Further, in assay [2], the SARS-CoV-2 infection rate is 104% (inactive).

Take `CCC(=O)NC[C@H](Cc1ccc(OCCc2nc(-c3ccccc3)oc2C)cc1)N/C(C)=C\C(=O)c1ccc(C(F)(F)F)cc1` (10 µM): in assay [1], the morphology score is -0.0333. Besides, the SARS-CoV-2 infection rate in assay [2] was 110% (inactive).

In turn, `NC(=O)c1ccc(I)c([N+](=O)[O-])c1` [iniparib] (10 µM) registered a morphology score in assay [1] of 0.0662. Besides, the SARS-CoV-2 infection rate in assay [2] is 106% (inactive).

Consider `Cn1cc(-c2ccc3nnc(Sc4ccc5ncccc5c4)n3n2)cn1` (10 µM), for which the morphology score in assay [1] was determined as 0.144. Besides, the SARS-CoV-2 infection rate in assay [2] was 87% (inactive).

Turning to `CC(C)=CCC[C@](C)(O)[C@H]1CC[C@]2(C)[C@@H]1[C@H](O)C[C@@H]1[C@@]3(C)CC[C@H](O)C(C)(C)[C@@H]3[C@@H](O)C[C@]12C` [hemomex-s] (10 µM), the morphology score in assay [1] was found to be 0.173. Also, the SARS-CoV-2 infection rate in assay [2] was 104% (inactive).

`CC(=O)Oc1c(C)cc(OCC(O)CNC(C)C)c(C)c1C` (stereo unspecified) [metipranolol] (10 µM) gave a morphology score in assay [1] of -0.0461. In assay [2], the SARS-CoV-2 infection rate was 108% (inactive).

In turn, `CCn1c(=O)n(C2=C(CO)CN(CC3CCCCCCC3)CC2)c2ccccc21` [trap-101] (10 µM) came in with a morphology score in assay [1] of -0.109. Further, the SARS-CoV-2 infection rate in assay [2] was 103% (inactive).

Regarding `CN1CCC(NC(=O)c2cc(-c3c(O)cc(O)cc3Oc3ccc([N+](=O)[O-])cc3)on2)CC1` (0.833333 µM), the morphology score in assay [1] is 0.247. Also, the SARS-CoV-2 infection rate in assay [2] was 95.5% (inactive).

Molecule `O=C1CN(/N=C/c2ccc([N+](=O)[O-])o2)C(=O)N1` [nitrofurantoin] (10 µM) showed a morphology score in assay [1] of 0.168. Moreover, the SARS-CoV-2 infection rate in assay [2] was 112% (inactive).

In assay [1], `C[C@H]1C[C@H]2[C@@H]3CCC4=CC(=O)C=C[C@]4(C)[C@@]3(F)[C@@H](O)C[C@]2(C)[C@@]1(O)C(=O)CO` [betamethasone] (10 µM) came in with a morphology score of -0.0234. Further, the SARS-CoV-2 infection rate in assay [2] is 111% (inactive).

In turn, `CCCCCCCCCCCCCCCC[N+](C)(C)CCN(Cc1ccc(OC)cc1)c1ncccn1` [thonzonium] (10 µM) returned a morphology score in assay [1] of -0.372. In addition, in assay [2], the SARS-CoV-2 infection rate was 122% (inactive).

The molecule `Oc1ccc2c3c1O[C@H]1c4c(c5ccccc5n4Cc4ccccc4)C[C@@]4(O)[C@@H](C2)N(CC2CC2)CC[C@]314` [N-benzylnaltrindole] (0.833333 µM) registered a morphology score in assay [1] of 0.148. For the same molecule, in assay [2], the SARS-CoV-2 infection rate is 102% (inactive).

On to `COc1ccccc1N1CCN(CCN2C(=O)c3ccccc3C(C)(C)C2=O)CC1` (10 µM), for which, in assay [1], the morphology score was 0.213. Moreover, the SARS-CoV-2 infection rate in assay [2] was 100% (inactive).

`CCCCCCCCCCCCCCCC(=O)O[C@@H]1[C@@H](O)[C@@H](O)[C@@H]([C@H](NC(=O)[C@@H]2C[C@@H](CCC)CN2C)[C@H](C)Cl)O[C@@H]1SC` [clindamycin-palmitate] (10 µM) yielded a morphology score in assay [1] of 0.0793. The SARS-CoV-2 infection rate in assay [2] is 108% (inactive).

The molecule `CC(C)(C)NS(=O)(=O)c1cncc(-c2cc(F)c3nc(N)nn3c2)c1` (10 µM) yielded a morphology score in assay [1] of 0.0263. The SARS-CoV-2 infection rate in assay [2] is 104% (inactive).

In assay [1], `CCCCCCCCC(=O)N[C@H](CN1CCCC1)[C@H](O)c1ccc2c(c1)OCCO2` (10 µM) registered a morphology score of 0.393. Further, in assay [2], the SARS-CoV-2 infection rate is 71.5% (inactive).

In turn, `Clc1ccc(Nc2nnc(Cc3ccncc3)c3ccccc23)cc1` [vatalanib] (10 µM) yielded a morphology score in assay [1] of 0.199. In addition, the SARS-CoV-2 infection rate in assay [2] was 96% (inactive).

`O=C(Nc1ccc(Cl)nc1)c1ccc(Cl)cc1` (10 µM) returned a morphology score in assay [1] of 0.18. For the same molecule, the SARS-CoV-2 infection rate in assay [2] is 99.5% (inactive).

Consider `COc1ccc2cc(OCC3(C(=O)O)CN(C(=O)c4ccc(F)cc4)C3)ccc2c1` (10 µM), for which, in assay [1], the morphology score is 0.0418. Besides, in assay [2], the SARS-CoV-2 infection rate was 110% (inactive).

`CC(=O)c1ccc2c(c1)C(=O)C1(CC1)O2` [spizofurone] (10 µM): the morphology score in assay [1] was -0.0677. For the same molecule, the SARS-CoV-2 infection rate in assay [2] was 112% (inactive).

Take `CN(C)CCNc1nc2cc(O)ccc2c2c1C(=O)c1ccccc1-2` (10 µM): the morphology score in assay [1] is -0.234. In addition, the SARS-CoV-2 infection rate in assay [2] is 106% (inactive).

For `C[n+]1cccc(C(=O)[O-])c1` [trigonelline] (0.833333 µM), the morphology score in assay [1] worked out at 0.0676. Also, the SARS-CoV-2 infection rate in assay [2] was 108% (inactive).

For `Nc1c2c(nc3c1CCC3)CCCC2` [ipidacrine] (10 µM), the morphology score in assay [1] came to 0.22. Further, the SARS-CoV-2 infection rate in assay [2] was 83.5% (inactive).
